Screening data deposited in PubChem by National Center for Advancing Translational Sciences (NCATS).
KB-V1 MDR tox: qHTS assay for MDR1-selective chemotherapeutics: Primary screen using the drug-selected MDR subline cells KB-V1 | KB-V1 MDR cells viability, CellTiter-Glo, 72 h | AID 1347076, 2019 | hit rate 3.4% among 400,000 | Potency, µM (titrated, usually from 46.1 µM), actives largely listed as cytotoxic; note: nearly all actives have a fitted effect of over 60% in size
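KB-V1 MDR subline cells in DMEM (phenol-red free, 10% FBS) exposed to compounds in qHTS concentration series for 72 h at 37 degrees C. Viability read by CellTiter-Glo luminescence; concentration-effect curves fitted after normalization and correction.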
HT1080 IDH1KD tx: qHTS for induction of synthetic lethality in tumor cells producing 2HG: qHTS for the HT-1080-IDH1KD cell line; hit rate 2% among 360,000; Potency, µM (titrated, usually from 46.1 µM), without a hit: at the highest dose activity, negative = toxicity, actives largely listed as cytotoxic; HT-1080 IDH1 knockdown viability, ATP luminescence, 48 h; AID 686971, 2013;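 note: 0% = DMSO wells and -100% = cell-free medium wells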
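IDH1KD HT-1080 cells, 750/well, RPMI + 5% FBS; compound pinned after 2 h settling; 48 h, 37 °C; CellTiter-Glo luminescence; % activity normalised to DMSO and no-cell wells; curves fitted, classed by r2 and efficacy.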
HT1080-NT tox: qHTS for induction of synthetic lethality in tumor cells producing 2HG: qHTS for the HT-1080-NT fibrosarcoma cell line; AID 686970, 2013; HT-1080-NT fibrosarcoma viability, CellTiter-Glo ATP luminescence, 48 h; Potency, µM (titrated, usually from 46.1 µM), inactives show top-dose activity, negative = less viability, most hits filed as cytotoxic; hit rate 1.6% among 360,000;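 note: NT is the 2HG producing partner of a matched IDH1 knockdown line; 0% = DMSO-treated cells and -100% = media-only wells without cells; nearly all actives have a fitted effect of over 55% in size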
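750 cells/well, RPMI + 5% FBS; 2 h settle, compound pin-transfer, 48 h at 37 degrees C. CellTiter-Glo 10 min RT, luminescence. Normalized to DMSO and media-only wells.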
KB-3-1 cytotox: qHTS assay for MDR1-selective chemotherapeutics: Primary screen using the parental adenocarcinoma cell KB-3-1. Potency, µM (titrated, usually from 46.1 µM), hits mostly cytotoxic. KB-3-1 viability, CellTiter-Glo ATP luminescence, 72 h. hit rate 1.4% among 400,000. AID 1347075, 2019; note: nearly all actives have a fitted effect of over 60% in size
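Parental KB-3-1 adenocarcinoma cells in phenol-red-free DMEM with 10% FBS were pin-treated with compounds at several concentrations, incubated 72 h at 37 °C, and viability read by CellTiter-Glo luminescence; concentration-effect curves were fitted after normalization.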
DT40 TDP1 no CPT: qHTS for Inhibitors of human tyrosyl-DNA phosphodiesterase 1 (TDP1): qHTS in cells in absence of CPT; DT40 Tdp1-/- hTDP1 cells, no CPT, ATP luminescence, 48 h; hit rate 15% among 420,000; Potency, µM (highest dose often 46.2 µM), for inactives: at the top dose activity change, negative = growth inhibition, usual class: inhibitors; note: nearly all actives have a fitted effect of over 55% in size
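A cellular qHTS used chicken DT40 cells lacking endogenous Tdp1 but carrying stably transfected human TDP1. Compounds were applied without camptothecin, and cell growth kinetics were judged by ATP-dependent luminescence after ≥48 hr.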
TDP1 cell CPT: qHTS for Inhibitors of human tyrosyl-DNA phosphodiesterase 1 (TDP1): qHTS in cells in presence of CPT; hit rate 12% among 420,000; AID 686979, 2013; Potency, µM (series often up to 46.2 µM), without a hit: top-dose activity change, negative = growth inhibition, actives largely listed as inhibitors; chicken DT40 Tdp1-/-;hTDP1 cells + 20 nM CPT, ATP luminescence, 48 h; note: nearly all actives have a fitted effect of over 55% in size
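Chicken DT40 Tdp1-/- cells stably complemented with human TDP1 were seeded at 400 cells/well in medium containing 20 nM camptothecin, exposed to pin-transferred compounds, and grown at 37 °C for at least 48 hr. Viability was read as ATP luminescence.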
An asterisk follows results filed as active; i = inactive; ? = inconclusive; nt = no result given; [ ] = remark or other dose. Most compounds without a hit are left out; they make up all but 19% or so of the library. Calls come from the whole dose curve; as a rule, active = well fitted curve in the direction sought with a large enough effect; inconclusive = small, poorly fitted or top-dose-only effect, or another doubt; inactive = no such curve, though single readings can be large; an effect the other way counts as inactive or inconclusive. Unless noted, % is set by controls: 0 for no effect and ±100 for the full control effect; potency is the fitted concentration of half-maximal effect.

SMILES	KB-V1 MDR tox	HT1080 IDH1KD tx	HT1080-NT tox	KB-3-1 cytotox	DT40 TDP1 no CPT	TDP1 cell CPT
O=C(CSc1ccccc1C(=O)O)c1ccc([N+](=O)[O-])cc1	i	-5%	1%	i	?	?
Cc1c(O)ccc2c(O)c(NC(=O)c3ccc4c(c3)CCC(C)(C)O4)c(=O)oc12	i	-1%	0%	i	8%	-20%
COc1ccc(/C=C2/N=C3CCCCCN3C2=O)cc1OC	i	7%	9%	i	29µM*	?
O=C(Nc1ccc(S(=O)(=O)Nc2ncccn2)cc1)c1ccc(F)c(S(=O)(=O)N2CCOCC2)c1	i	1%	0%	i	-12%	?
O=C(CSc1nc2c(c(=O)[nH]1)CCC2)Nc1ccccc1F	i	nt	nt	i	-11%	-12%
O=C(c1cccs1)N1C[C@@H](O)[C@H](n2cc(-c3ccc(F)cc3)nn2)C[C@@H]1c1ccc(Cl)cc1	?	?	?	?	23µM*	?
COc1ccc(/C=C(\C#N)C(=O)NCC(c2ccc(F)cc2)N2CCOCC2)cc1 (stereo not given)	i	-9%	-6%	i	-17%	?
Cc1cc(C)cc(N(CCC#N)C(=O)COC(=O)c2nc3nc(C)cc(C)n3n2)c1	i	-4%	-5%	i	4%	-2%
O=C(N/N=C/c1ccc(Cl)cc1)Nc1ccccc1	i	1%	17%	i	8.2µM*	?
CCCCCOc1ccc(Br)cc1/C(C)=N/NC1=NCCN1	?	5.2µM*	6.5µM*	?	4.6µM*	5.8µM*
Cc1cccc(NC(=O)c2ccccc2OCC(=O)c2ccccc2)c1	?	5%	-4%	i	16µM*	?
N#Cc1c(N)nc(SCC(=O)C23CC4CC(CC(C4)C2)C3)c(C#N)c1-c1ccc(Cl)cc1	?	-9%	-4%	i	?	?
Cc1cc(F)ccc1S(=O)(=O)N1CCCOC1CNC(=O)C(=O)NCCc1c[nH]c2ccccc12 (stereo not given)	3.3µM*	-4%	-2%	?	?	16µM*
O=C(C1CCCN(S(=O)(=O)c2ccccc2)C1)N1CCCCCC1 (stereo not given)	i	-1%	0%	i	16µM*	-27%
Cc1cccc2cc(CN(Cc3cccs3)C3(c4nnnn4C4CCCC4)CCCC3)c(=O)[nH]c12	i	0%	-1%	i	21µM*	?
CCc1ccc(C2NC(=S)NC3=C2C(=O)N(c2ccccc2OC)C(c2ccc(CC)cc2)N3)cc1 (stereo not given)	?	-3%	1%	i	18µM*	16µM*
O=c1[nH]c2ccccc2nc1/C=C/c1ccccc1	i	-4%	-1%	i	-26%	?
CC(C)[C@H](NC(=O)c1ccc(C(C)(C)C)cc1)C(=O)Nc1nnc(C2CC2)s1	?	-2%	-12%	i	?	23µM*
COc1ccc(Cn2c(N)c(C#N)c3nc4ccccc4nc32)cc1OC	i	-21%	-8%	i	-22%	-14%
COc1ccc(-n2nnnc2-c2cnc(N3CCCC3)nc2C(F)(F)F)cc1	5.2µM*	-21%	-3%	18µM*	9.2µM*	8.2µM*
Cc1cccc(N2CCN(C(=O)c3cc4c(=O)n(C)c5ccccc5c4s3)CC2C)c1 (stereo not given)	i	nt	nt	i	2.3µM*	?
CCOC(=O)c1cc(-c2ccccc2)n(-c2cccc(C(=O)NC(C)(C)C)c2)c1C	i	nt	nt	i	?	?
COC(=O)c1c(NC(=O)CN2CCC3(O)CCCCC3C2c2cc(OC)ccc2OC)sc(C)c1C (stereo not given)	?	-20%	-13%	?	10µM*	13µM*
O=C(O)c1ccc2c(c1)C(=O)N(c1nccs1)C2=O	i	3%	-1%	i	0%	0%
COCc1cc(=O)[nH]c(Nc2nc3ccc(C)cc3o2)n1	?	?	4%	21µM*	4.6µM*	4.6µM*
SMILES	KB-V1 MDR tox	HT1080 IDH1KD tx	HT1080-NT tox	KB-3-1 cytotox	DT40 TDP1 no CPT	TDP1 cell CPT
c1ccc(-n2cc(CNCCc3cscn3)c(-c3ccc4c(c3)OCO4)n2)cc1	i	?	?	?	23µM*	?
O=C(NC1CCCC1)C(c1ccccc1)n1c(CSCCOc2ccccc2)nc2ccccc21 (stereo not given)	?	-23%	?	i	16µM*	?
CCOC(=O)C1=C(CN2CCN(C(=O)c3ccco3)CC2)NC(=O)NC1c1ccc(Cl)cc1 (stereo not given)	?	-19%	-26%	i	?	?
COc1cccc(Cn2c(Oc3cc(C)cc(C)c3)nc3c2c(=O)n(C)c(=O)n3C)c1	i	nt	nt	i	?	?
CCCCN1C(=O)C(CC(=O)NCc2cccs2)CC(C(=O)N(CC)CC)=C1C (stereo not given)	i	13%	0%	i	-4%	0%
CCOc1ccccc1CNCc1cccn1-c1nnc(N2CCN(c3ccccc3)CC2)s1	?	nt	nt	?	3.3µM*	5.8µM*
c1ccc2[nH]c3cc4ncnc4cc3nc2c1	?	-9%	-10%	?	18µM*	?
CCCOC(=O)C(=O)NNc1ccccc1	i	5.2µM*	3.7µM*	?	13%	0%
